Assay results reported in article PMC11006913.

The sequences below were run against T1, NKX2-6 (Homo sapiens, UniProt A6NCS4 118-204) (assay: PBM; 200 nM protein, PBS). Settings: dsDNA, one strand shown.
T1 sequence: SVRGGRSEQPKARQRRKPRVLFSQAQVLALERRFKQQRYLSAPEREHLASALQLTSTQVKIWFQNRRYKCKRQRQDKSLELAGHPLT

Sequence | binding signal
AATTACGC | 11.3 upbm affinity estimate (log intensity, higher = more binding, comparable within an allelic series)
AACACTCC | 11.3 upbm affinity estimate (log intensity, higher = more binding, comparable within an allelic series)
GTACTAGA | 12.1 upbm affinity estimate (log intensity, higher = more binding, comparable within an allelic series)
CGTAATAA | 11 upbm affinity estimate (log intensity, higher = more binding, comparable within an allelic series)
GATTATGA | 11.2 upbm affinity estimate (log intensity, higher = more binding, comparable within an allelic series)
CTAAGTTA | 11.2 upbm affinity estimate (log intensity, higher = more binding, comparable within an allelic series)
ACTTGTTC | 11.7 upbm affinity estimate (log intensity, higher = more binding, comparable within an allelic series)
CAATTCAA | 11.8 upbm affinity estimate (log intensity, higher = more binding, comparable within an allelic series)
AGTGCTAA | 12 upbm affinity estimate (log intensity, higher = more binding, comparable within an allelic series)

These sequences were tested against HOXD13 (Homo sapiens, UniProt P35453 263-343) (assay: PBM; 200 nM protein, PBS). Settings: dsDNA, one strand shown.
HOXD13 (Homo sapiens, UniProt P35453 263-343), sequence (P35453 263-343): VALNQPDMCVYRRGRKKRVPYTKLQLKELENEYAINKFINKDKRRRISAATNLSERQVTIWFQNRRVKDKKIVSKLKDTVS

Sequence | binding signal
GTTGTAAA | 11.8 upbm affinity estimate (log intensity, higher = more binding, comparable within an allelic series)
GAGCCCAC | 9.6 upbm affinity estimate (log intensity, higher = more binding, comparable within an allelic series)
CAGTGGGG | 9.55 upbm affinity estimate (log intensity, higher = more binding, comparable within an allelic series)
ATTTTATA | 11.8 upbm affinity estimate (log intensity, higher = more binding, comparable within an allelic series)
GCTCGTAA | 11.9 upbm affinity estimate (log intensity, higher = more binding, comparable within an allelic series)
TCTATAAA | 12.2 upbm affinity estimate (log intensity, higher = more binding, comparable within an allelic series)
ACCAGGGG | 9.61 upbm affinity estimate (log intensity, higher = more binding, comparable within an allelic series)

Each sequence was assayed against HOXD13 (Homo sapiens, UniProt P35453 263-343, T313A) (assay: PBM; 200 nM protein, PBS). Settings: dsDNA, one strand shown.
HOXD13 (Homo sapiens, UniProt P35453 263-343, T313A), sequence (P35453 263-343 T313A): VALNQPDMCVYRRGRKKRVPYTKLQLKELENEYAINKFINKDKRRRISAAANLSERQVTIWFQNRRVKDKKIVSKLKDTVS

Sequence | binding signal
GTTGTAAA | 11.7 upbm affinity estimate (log intensity, higher = more binding, comparable within an allelic series)
GAGCCCAC | 9.72 upbm affinity estimate (log intensity, higher = more binding, comparable within an allelic series)
CAGTGGGG | 9.72 upbm affinity estimate (log intensity, higher = more binding, comparable within an allelic series)
ATTTTATA | 11.9 upbm affinity estimate (log intensity, higher = more binding, comparable within an allelic series)
TAATATAA | 11.6 upbm affinity estimate (log intensity, higher = more binding, comparable within an allelic series)
GCTCGTAA | 11.7 upbm affinity estimate (log intensity, higher = more binding, comparable within an allelic series)
TCTATAAA | 11.9 upbm affinity estimate (log intensity, higher = more binding, comparable within an allelic series)
ATATAAAT | 11.6 upbm affinity estimate (log intensity, higher = more binding, comparable within an allelic series)
ACCAGGGG | 9.9 upbm affinity estimate (log intensity, higher = more binding, comparable within an allelic series)

These sequences were tested against HOXC9 (Homo sapiens, UniProt P31274 178-260, R222W) (assay: PBM; 200 nM protein, PBS). Settings: dsDNA, one strand shown.
HOXC9, sequence (P31274 178-260 R222W): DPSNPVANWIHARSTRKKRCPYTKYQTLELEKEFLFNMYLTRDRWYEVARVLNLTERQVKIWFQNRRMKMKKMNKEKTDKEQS

Sequence | binding signal
ATTTTATA | 11.1 upbm affinity estimate (log intensity, higher = more binding, comparable within an allelic series)
TAATATAA | 11 upbm affinity estimate (log intensity, higher = more binding, comparable within an allelic series)
TCTATAAA | 11 upbm affinity estimate (log intensity, higher = more binding, comparable within an allelic series)
ATATAAAT | 11 upbm affinity estimate (log intensity, higher = more binding, comparable within an allelic series)
